Results from the supplement of paper PMC8728848.
This is one part of a sample in which the strongest signals are shown more often than they occur.

Key:
Assay in all cases: glycan array binding signal (z-score within array); higher = stronger binding
Details in all cases: glycan notation: IUPAC condensed, linker removed; mutation: G182A
[1] = target: Fuc(a1-2)Gal(b1-4)GlcNAc
In short: (§1)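 From the Consortium for Functional Glycomics database, 3228 arrays were curated, keeping only those whose protein sequence was available. Binding is given as a within-array Z-score averaged across arrays sharing a protein sequence and across linkers. Negative Z-scores can be read as non-binding.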

[2] = target: Fuc(a1-2)Gal(b1-4)GlcNAc(b1-3)Gal(b1-4)GlcNAc(b1-3)Gal(b1-4)GlcNAc
In short: as §1

[3] = target: Fuc(a1-2)Gal(b1-4)GlcNAc(b1-3)GalNAc
In short: as §1

[4] = target: Fuc(a1-2)[Gal(a1-3)]Gal(b1-4)GlcNAc
In short: as §1

[5] = target: Fuc(a1-2)[Gal(a1-3)]Gal(b1-4)GlcNAc(b1-2)Man(a1-3)[Fuc(a1-2)[Gal(a1-3)]Gal(b1-4)GlcNAc(b1-2)Man(a1-6)]Man(b1-4)GlcNAc(b1-4)GlcNAc
In short: as §1

[6] = target: Fuc(a1-2)[GalNAc(a1-3)]Gal(b1-4)GlcNAc(b1-2)Man(a1-3)[Fuc(a1-2)[GalNAc(a1-3)]Gal(b1-4)GlcNAc(b1-2)Man(a1-6)]Man(b1-4)GlcNAc(b1-4)GlcNAc
In short: as §1

[7] = target: Fuc(a1-2)[GalNAc(a1-3)]Gal(b1-4)GlcNAc(b1-3)Gal(b1-4)GlcNAc(b1-3)Gal(b1-4)GlcNAc
In short: as §1

[8] = target: Fuc(a1-3)[Gal(b1-4)]GlcNAc(b1-2)Man(a1-3)[Fuc(a1-3)[Gal(b1-4)]GlcNAc(b1-2)Man(a1-6)]Man(b1-4)GlcNAc(b1-4)GlcNAc
In short: as §1

[9] = target: Fuc(a1-3)[Gal(b1-4)]GlcNAc(b1-3)Gal(b1-3)[Fuc(a1-4)]GlcNAc
In short: as §1

[10] = target: Gal(a1-3)GalNAc
In short: as §1

[11] = target: Gal(a1-4)Gal(b1-4)Glc
In short: as §1

[12] = target: Gal(b1-3)GalNAc(b1-4)Gal(b1-4)Glc
In short: as §1

[13] = target: Gal(b1-4)GlcNAc(b1-2)Man(a1-6)[Man(a1-3)]Man(b1-4)GlcNAc(b1-4)GlcNAc
In short: as §1

[14] = target: Gal(b1-4)GlcNAc(b1-3)Gal(b1-4)GlcNAc(b1-3)Gal(b1-4)GlcNAc
In short: as §1

[15] = target: Gal(b1-4)GlcNAc(b1-6)Gal(b1-4)GlcNAc
In short: as §1

[16] = target: Gal3S(b1-3)[Fuc(a1-4)]GlcNAc
In short: as §1

[17] = target: GalNAc(a1-3)Gal
In short: as §1

[18] = target: GalNAc(b1-3)Gal(a1-6)Gal(b1-4)Glc
In short: as §1

[19] = target: GlcNAc(a1-4)Gal(b1-4)GlcNAc(b1-3)Gal(b1-4)GlcNAc(b1-3)Gal(b1-4)GlcNAc
In short: as §1

[20] = target: GlcNAc(b1-3)Gal(b1-4)GlcNAc(b1-3)Gal(b1-4)GlcNAc
In short: as §1

[21] = target: GlcNAc3Prop(b1-4)GlcNAc
In short: as §1

[22] = target: Man(a1-2)Man(a1-3)Man
In short: as §1

[23] = target: Man(a1-2)Man(a1-3)[Man(a1-2)Man(a1-6)]Man
In short: as §1

[24] = target: Neu5Ac(a2-3)Gal(b1-3)[Fuc(a1-4)]GlcNAc(b1-3)Gal(b1-3)[Fuc(a1-4)]GlcNAc
In short: as §1

[25] = target: Neu5Ac(a2-3)Gal(b1-4)GlcNAc(b1-2)Man(a1-3)[Neu5Ac(a2-6)Gal(b1-4)GlcNAc(b1-2)Man(a1-6)]Man(b1-4)GlcNAc(b1-4)GlcNAc
In short: as §1

[26] = target: Neu5Ac(a2-3)GalNAc
In short: as §1

[27] = target: Neu5Ac(a2-6)Gal(b1-4)Glc
In short: as §1

[28] = target: Neu5Ac(a2-6)Gal(b1-4)GlcNAc
In short: as §1

[29] = target: Neu5Ac(a2-6)Gal(b1-4)GlcNAc(b1-3)GalNAc
In short: as §1

[30] = target: Neu5Ac(a2-6)GlcNAc(b1-4)GlcNAc(b1-4)GlcNAc
In short: as §1

[31] = target: Neu5Ac(a2-8)Neu5Ac(a2-8)Neu5Ac(a2-3)[GalNAc(b1-4)]Gal(b1-4)Glc
In short: as §1

[32] = target: Neu5Ac9Ac(a2-6)Gal(b1-4)GlcNAc
In short: as §1

[33] = target: Neu5Gc(a2-3)Gal(b1-4)Glc
In short: as §1

B1: Gal 3 (Homo sapiens), P17931 (protein)
chain: MADNFSLHDALSGSGNPNPQGWPGAWGNQPAGAGGYPGASYPGAYPGQAPPGAYPGQAPPGAYHGAPGAYPGAPAPGVYPGPPSGPGAYPSSGQPSAPGAYPATGPYGAPAGPLIVPYNLPLPGGVVPRMLITILGTVKPNANILDFQRGNDVAFHFNPRFNENNRRVIVCNTKLDNNWAREERQSVFPFESGKPFKIQVLVEPDHFKVAVNDAHLLQYNHRVKKLNEISKLGISGDIDLTSASYTMI
glycan array binding signal (z-score) [1]: -0.188 | glycan array binding signal (z-score) [2]: 5.12 | glycan array binding signal (z-score) [3]: -0.187 | glycan array binding signal (z-score) [4]: 1.68 | glycan array binding signal (z-score) [5]: 9.17 | glycan array binding signal (z-score) [6]: 5.25 | glycan array binding signal (z-score) [7]: 6.29 | glycan array binding signal (z-score) [8]: -0.191 | glycan array binding signal (z-score) [9]: -0.188 | glycan array binding signal (z-score) [10]: -0.185 | glycan array binding signal (z-score) [11]: -0.192 | glycan array binding signal (z-score) [12]: -0.189 | glycan array binding signal (z-score) [13]: -0.197 | glycan array binding signal (z-score) [14]: 7.13 | glycan array binding signal (z-score) [15]: -0.196 | glycan array binding signal (z-score) [16]: -0.186 | glycan array binding signal (z-score) [17]: -0.192 | glycan array binding signal (z-score) [18]: -0.19 | glycan array binding signal (z-score) [19]: 9.32 | glycan array binding signal (z-score) [20]: 4.53 | glycan array binding signal (z-score) [21]: -0.182 | glycan array binding signal (z-score) [22]: -0.189 | glycan array binding signal (z-score) [23]: -0.189 | glycan array binding signal (z-score) [24]: -0.187 | glycan array binding signal (z-score) [25]: -0.168 | glycan array binding signal (z-score) [26]: -0.192 | glycan array binding signal (z-score) [27]: -0.183 | glycan array binding signal (z-score) [28]: -0.177 | glycan array binding signal (z-score) [29]: -0.143 | glycan array binding signal (z-score) [30]: -0.191 | glycan array binding signal (z-score) [31]: -0.167 | glycan array binding signal (z-score) [32]: -0.189 | glycan array binding signal (z-score) [33]: -0.195
